This is a sample that favours compounds with a hit; in the whole collection about 0.7% have one here.
GLS inh: blocks human kidney-isoform glutaminase activity; O94925; GLS enzymatic activity, qHTS titration; Potency, µM (titrated, usually from 45.5 µM), inactives show top-dose activity change, negative = inhibition, usual class: inhibitors; 410,000 compounds, 0.21% hits; AID 624170; also: % is scaled to controls: 0 for no effect and ±100 for the full control effect
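Human kidney-isoform GLS in 45 mM KH2PO4 pH 8.2, 0.02% Tween-20, with compound, started with 1mM L-Glutamine (added stock). Glutamate oxidase/HRP/Amplex red coupled fluorescence read at start and after 30 min at RT.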
Vif-A3G inh: inhibitors of Vif-APOBEC3G interaction | Q9HC16 | HeLa A3G-eYFP + Vif (tagged APOBEC3G with the HIV-1 protein that degrades it), YFP fluorescence, overnight | Potency, µM (titrated, usually from 46.1 µM), without a hit: top-dose activity, negative = active, actives largely listed as inhibitors | 410,000 compounds, 0.076% hits; also: % is scaled to controls: 0 for no effect and ±100 for the full control effect; nearly all actives have a fitted effect of over 60% in size
Target sequence (Q9HC16 whole entry, looked up): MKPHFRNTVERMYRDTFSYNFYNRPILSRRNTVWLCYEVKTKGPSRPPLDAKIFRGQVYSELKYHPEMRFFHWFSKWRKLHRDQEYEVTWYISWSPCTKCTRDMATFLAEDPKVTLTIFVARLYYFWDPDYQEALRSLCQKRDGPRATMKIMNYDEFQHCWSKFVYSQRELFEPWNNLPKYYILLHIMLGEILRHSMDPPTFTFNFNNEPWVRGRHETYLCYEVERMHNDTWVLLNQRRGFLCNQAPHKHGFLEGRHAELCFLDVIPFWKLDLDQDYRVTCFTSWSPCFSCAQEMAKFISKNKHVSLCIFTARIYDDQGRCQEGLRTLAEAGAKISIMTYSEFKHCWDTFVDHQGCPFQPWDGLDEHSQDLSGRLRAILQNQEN
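Read-out is eYFP fluorescence (Ex 488/Em 500-530) from Vif-expressing HeLa A3G-eYFP cells; more signal means A3G escaped Vif-mediated degradation. Cells plated overnight, compound pinned in, incubated overnight at 37 deg C.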
Epigenetic derep: derepresses silenced GFP reporter in murine cells | Potency, µM (top dose mostly 53.9 µM), for inactives: at the highest dose GFP activation, actives largely listed as activators | 280,000 compounds, 0.2% hits | murine LDR cells, GFP reporter derepression, 30 h; also: % of control where 0% means no effect; nearly all actives have a fitted effect of over 60% in size
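GFP-positive cell count by laser-scanning cytometry (objects 20–120 um) after 30 h, 37 C compound exposure of murine LDR cells; reporter is CMV-GFP integrated at a silenced locus, inducible by HDAC or DNMT inhibitors.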
Vif-APOBEC3F blk: Vif-A3F binding inhibition; Potency, µM (titrated, usually from 46.1 µM), inactives show at the top dose activity, negative = active; 390,000 compounds, 0.2% hits; HeLa A3F-eYFP + Vif (tagged APOBEC3F with the HIV-1 protein that degrades it), YFP fluorescence increase; AID 602313; also: % of control where 0% means no effect; nearly all actives have a fitted effect of over 65% in size
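Fluorescence increase (Ex 488/Em 500-530) after overnight compound treatment at 37 deg C flags inhibition of Vif-driven A3F-eYFP loss in stable HeLa A3F-eYFP/Vif cells seeded overnight beforehand.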
PINK1 modulator: PINK1 expression modulation. PINK1 immunofluorescence, high-content cytometry, 24 h. Potency, µM (top dose mostly 76.6 µM), for inactives: at the highest dose activation (PINK1 increase), actives largely listed as activators. 410,000 compounds, 0.2% hits. AID 624263; active = well fitted activation curve with a large enough effect; inconclusive = small, poorly fitted or top-dose-only effect; cell line not stated here; also: % of control where 0% means no effect; nearly all actives have a fitted effect of over 65% in size
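Measures PINK1 amount and localization on or inside mitochondria by immunofluorescence. Stable cells get compounds at 5 concentrations for 24 hours before fixation and staining; CCCP controls included.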
Starred values were filed as active, the others as inactive; ? = inconclusive; . = not tested or not shown; [ ] = dose if it differs, or a comment. Unless noted, calls follow the shape of the dose curve; as a rule, active = well fitted curve in the direction sought with a large enough effect; inconclusive = small, poorly fitted or top-dose-only effect, or another doubt; inactive = no such curve, though single readings can be large; an effect the other way counts as inactive or inconclusive. Potency is read from the fitted curve at half-maximal effect.

SMILES	GLS inh	Vif-A3G inh	Epigenetic derep	Vif-APOBEC3F blk	PINK1 modulator
CCN(CC(=O)Nc1ccccc1-c1ccccc1)Cc1nc2ccccc2c(=O)[nH]1	6.3%	7.08µM*	4.0%	-0.7%	2.2%
O=C(NN=Cc1ccc(N2CCOCC2)s1)c1ccc([N+](=O)[O-])cc1	10.0%	-0.9%	.	-6.1%	15.8µM*
COc1ccc(-c2ccc(C(=O)NCC3Cc4cccc(-c5nc(C)cnc5C)c4O3)o2)cc1 (stereo not drawn)	.	.	.	.	0.7%
NC(=S)N/N=C/c1cccc(O)c1O	53.6%	-23.8%	-1.1%	?	0.6%
O=S(=O)(Nc1ccc(O)c2ccccc12)c1cccs1	11.2µM*	-13.6%	.	-5.2%	-3.8%
O=C(CSCc1ccc(Cl)cc1)Nc1cc([N+](=O)[O-])ccc1O	0.0%	1.9%	0.6%	-0.9%	14.1µM*
COC(=O)C1CCN(Cc2ccc3c(c2)CN(C(=O)C(C)N2CCOCC2)CCO3)CC1 (stereo not drawn)	.	.	.	.	1.4%
Cc1cc(Nc2ccc(C)c(Cl)c2)n2nc(-c3ccccc3)nc2n1	4.3%	?	11.2µM*	?	?
Cc1nc2ccccc2nc1CN1CCOc2ccc(C(C)(O)COc3ccccc3)cc2C1 (stereo not drawn)	.	.	.	.	1.7%
Cc1c(C(=O)NCc2ccccc2Cl)sc2ncnc(NCC3CCCO3)c12 (stereo not drawn)	.	.	.	.	0.5%
O=C(CCO)c1ccc(O)cc1	7.94µM*	1.3%	0.0%	-3.2%	0.0%
CC(C)c1c(C(=O)NCc2cccnc2)cnn1-c1nccc(-c2cccs2)n1	.	.	.	.	0.0%
Cc1ccc(C(=O)Nc2cccc(-c3nc(CNC(=O)c4ccc5ccccc5n4)c(C)o3)c2)s1	.	.	.	.	0.0%
COc1cc(N2N=C(c3ccccc3)CC2c2ccccc2)c(C=O)cc1C=O (stereo not drawn)	-26.9%	-0.5%	.	1.0%	0.8%
O=[N+]([O-])c1ccc(NNC(=S)Nc2ccccc2)cc1	16.9%	0.0%	-2.4%	-3.9%	14.1µM*
O=C(N=c1ccn(-c2nc3ccccc3nc2NS(=O)(=O)c2ccc(Cl)cc2)cc1)c1cccs1	1.6%	-14.4%	?	7.94µM*	?
COc1ccc([N+](=O)[O-])cc1NC(=O)CSCc1ccc(Br)cc1	-1.9%	-0.7%	-3.2%	5.3%	4.3%
CCN(CC)CCn1c(-c2ccccc2)csc1=Nc1ccccc1	30.3%	0.2%	-0.8%	2.8%	28.2µM*
O=C(CNC(=O)c1ccccc1)NCCCSc1ccccc1	-5.3%	0.8%	.	4.9%	-1.2%
C=CC1CN2CCC1C[C@H]2C(O)c1ccnc2ccc(OC)cc12 (stereo partly drawn)	.	.	0.0%	.	.
C[n+]1ccc(/C=C/c2ccccc2O)c2ccccc21	-19.5%	-1.1%	2.2%	-1.9%	-1.4%
CCOc1ccccc1C1CC(c2cccs2)=NN1S(C)(=O)=O (stereo not drawn)	-9.3%	-27.3%	11.5%	31.6µM*	9.7%
O=C(c1cnsn1)N1CCOc2ccc(C(O)C(c3ccccc3)c3ccccc3)cc2C1 (stereo not drawn)	.	.	.	.	1.9%
COc1cc(/C=C(\C#N)c2nc3ccc(C)cc3[nH]2)ccc1OCc1ccc(C)cc1	-4.7%	-25.3%	5.62µM*	?	8.3%
Cc1c(C(=O)N2CCOc3ccccc3C2)sc2ncnc(NCCCN3CCOCC3)c12	.	.	.	.	0.0%
SMILES	GLS inh	Vif-A3G inh	Epigenetic derep	Vif-APOBEC3F blk	PINK1 modulator
C=CCn1c(=O)/c(=C/c2cc(OC)c(OC)c(OC)c2)s/c1=C(/C#N)c1nc2ccccc2n1C	-1.7%	-7.7%	?	22.4µM*	2.3%
N#Cc1ccc(NC(=O)Nc2ccc(Oc3ccc(NC(=O)Nc4ccc(C#N)cc4)cc3)cc2)cc1	7.5%	2.5%	4.3%	-0.2%	44.7µM*
Cc1ccc(Nc2nc(Cl)c(C=O)s2)cc1Cl	13.4%	?	?	22.4µM*	4.9%
N/C(=N\OC(=O)c1ccc(Cl)cc1)c1nonc1N	4.1%	0.1%	-0.1%	1.2%	7.94µM*
COC(=O)c1cc(CNC(=O)c2ccncc2)cc(NC(=O)c2ccccc2Cl)c1	.	.	.	.	-0.2%
Cc1cccc(CNC(=O)c2cnn(-c3nccc(-c4cccs4)n3)c2C(C)C)n1	.	.	.	.	-0.6%
CCc1ccccc1NC(=O)c1cc2nc(-c3ccc(OC)c(OC)c3)cc(C(F)(F)F)n2n1	2.6%	-3.0%	0.0%	-5.0%	-0.3%
CN(C)c1ccc(/C=N/NC(=O)c2ccccc2Cl)cc1	0.0%	10µM*	-1.1%	1.5%	5.8%
O=C(/C=C/c1ccccc1)NC(NC(=S)Nc1ccc(Cl)cc1Cl)C(Cl)(Cl)Cl (stereo not drawn)	-23.1%	-0.7%	-0.1%	-20.4%	10µM*
COc1cccc(CN2CCc3nnc(CCc4ccccc4)n3CC2)c1OC	.	.	.	.	0.5%
CC(=O)Nc1ccc(C(=O)N2CCCC(n3cc(C(=O)NCC(C)C)nn3)C2)cc1 (stereo not drawn)	.	.	.	.	0.8%
COc1ccc2c(c1)-c1nc(-n3ncc(C(=O)N(C)C(C)c4ccon4)c3C3CC3)ncc1CC2 (stereo not drawn)	.	.	.	.	1.8%
CC1(C)CCCN(C(=O)c2coc(=O)c(Br)c2)C1	10µM*	-0.8%	?	-3.2%	0.3%
Cc1ccc(NC(=S)Nc2ccc(OC(F)F)c(Cl)c2)cc1F	-14.8%	2.7%	1.1%	-4.3%	15.8µM*
O=C(/C=C/c1ccccc1)NC(NC(=S)Nc1cccc(Cl)c1)C(Cl)(Cl)Cl (stereo not drawn)	7.5%	-12.0%	-1.0%	-1.5%	?
CCN1/C(=C/c2ccc3cc(C)ccc3[n+]2CC)Sc2cc(C)ccc21	-10.1%	4.3%	2.82µM*	?	?
CCn1c2ccccc2c2cc(CN3CCOc4ccc(C(O)c5cccnc5)cc4C3)ccc21 (stereo not drawn)	.	.	.	.	1.3%
Cc1cc(C)n(-c2ccc(C(=O)NCC3Cc4cc(-c5cnccn5)ccc4O3)cc2)n1 (stereo not drawn)	.	.	.	.	0.3%
COC(=O)c1cc(CNC(=O)c2ccccc2)cc(NC(=O)c2ccccc2OC)c1	.	.	.	.	1.3%
CN(C)c1ncc2nc(-c3cccs3)c(=O)n(-c3ccccc3)c2n1	.	.	.	.	39.8µM*
O=C1C2=C(Nc3ccccc3SC2c2ccccc2C(F)(F)F)c2ccccc21 (stereo not drawn)	-2.8%	-12.2%	0.0%	-14.9%	12.6µM*
